Targets with a hit are over-represented here; the source holds about 6,500 in all. About 2% of all pairs of compound and target were hits.

Chain of UniProt Q9GZR2 (Q9GZR2 whole entry, looked up): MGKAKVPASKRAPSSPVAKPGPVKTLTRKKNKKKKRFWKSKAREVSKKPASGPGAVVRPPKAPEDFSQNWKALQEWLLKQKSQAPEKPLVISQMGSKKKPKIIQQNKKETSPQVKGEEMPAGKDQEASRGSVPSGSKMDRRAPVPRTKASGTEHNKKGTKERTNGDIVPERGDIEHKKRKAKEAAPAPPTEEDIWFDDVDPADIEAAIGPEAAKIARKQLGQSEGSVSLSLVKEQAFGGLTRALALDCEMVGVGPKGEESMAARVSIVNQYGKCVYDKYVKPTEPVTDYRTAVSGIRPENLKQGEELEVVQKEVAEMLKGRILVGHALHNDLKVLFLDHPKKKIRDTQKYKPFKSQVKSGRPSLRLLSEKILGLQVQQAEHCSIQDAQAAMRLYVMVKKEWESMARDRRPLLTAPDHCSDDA
Chain of UniProt Q9Y2H0 (Q9Y2H0 whole entry, looked up): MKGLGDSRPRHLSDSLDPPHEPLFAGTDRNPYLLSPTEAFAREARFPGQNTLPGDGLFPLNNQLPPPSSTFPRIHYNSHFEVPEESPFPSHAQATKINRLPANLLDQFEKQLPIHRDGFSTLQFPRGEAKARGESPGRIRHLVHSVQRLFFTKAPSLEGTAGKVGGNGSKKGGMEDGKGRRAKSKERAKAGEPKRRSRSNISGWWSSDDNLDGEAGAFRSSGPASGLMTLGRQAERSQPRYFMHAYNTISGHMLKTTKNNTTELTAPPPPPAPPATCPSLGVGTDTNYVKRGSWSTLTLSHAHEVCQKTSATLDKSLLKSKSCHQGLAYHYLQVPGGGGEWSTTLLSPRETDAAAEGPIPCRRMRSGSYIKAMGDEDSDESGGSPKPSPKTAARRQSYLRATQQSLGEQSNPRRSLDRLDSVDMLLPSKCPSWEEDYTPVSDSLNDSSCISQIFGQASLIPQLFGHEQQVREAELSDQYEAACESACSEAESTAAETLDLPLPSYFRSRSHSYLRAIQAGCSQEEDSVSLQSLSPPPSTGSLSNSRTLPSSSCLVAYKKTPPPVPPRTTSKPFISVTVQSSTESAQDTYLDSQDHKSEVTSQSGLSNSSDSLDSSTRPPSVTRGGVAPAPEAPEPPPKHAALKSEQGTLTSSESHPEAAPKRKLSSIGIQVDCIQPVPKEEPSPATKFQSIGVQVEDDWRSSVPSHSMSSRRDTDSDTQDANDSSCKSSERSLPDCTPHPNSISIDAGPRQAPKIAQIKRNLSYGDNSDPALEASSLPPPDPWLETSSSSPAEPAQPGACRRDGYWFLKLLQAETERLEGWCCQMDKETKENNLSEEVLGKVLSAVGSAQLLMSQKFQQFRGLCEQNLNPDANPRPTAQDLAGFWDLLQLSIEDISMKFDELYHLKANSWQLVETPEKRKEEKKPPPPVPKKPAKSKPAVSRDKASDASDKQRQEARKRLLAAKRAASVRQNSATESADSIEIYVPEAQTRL
Chain of UniProt Q9Y496 (Q9Y496 whole entry): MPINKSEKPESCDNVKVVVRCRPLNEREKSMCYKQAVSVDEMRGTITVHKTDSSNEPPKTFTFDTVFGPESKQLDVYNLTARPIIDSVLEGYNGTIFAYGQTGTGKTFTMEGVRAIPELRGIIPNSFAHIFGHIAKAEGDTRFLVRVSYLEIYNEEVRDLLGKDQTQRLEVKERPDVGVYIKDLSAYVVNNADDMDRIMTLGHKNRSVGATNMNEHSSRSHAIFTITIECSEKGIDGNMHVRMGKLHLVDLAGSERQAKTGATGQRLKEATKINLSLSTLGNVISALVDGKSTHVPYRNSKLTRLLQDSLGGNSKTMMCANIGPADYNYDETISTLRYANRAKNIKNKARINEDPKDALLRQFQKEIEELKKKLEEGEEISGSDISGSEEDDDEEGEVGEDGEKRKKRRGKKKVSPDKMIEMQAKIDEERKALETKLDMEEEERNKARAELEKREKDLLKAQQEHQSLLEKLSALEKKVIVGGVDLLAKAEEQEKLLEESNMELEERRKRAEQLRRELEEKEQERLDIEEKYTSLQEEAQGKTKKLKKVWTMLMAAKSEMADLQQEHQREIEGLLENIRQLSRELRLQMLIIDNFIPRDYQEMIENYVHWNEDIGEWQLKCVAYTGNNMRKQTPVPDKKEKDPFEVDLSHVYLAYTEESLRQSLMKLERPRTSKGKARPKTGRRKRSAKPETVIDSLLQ
Chain of UniProt Q9NRP0 (Q9NRP0 whole entry): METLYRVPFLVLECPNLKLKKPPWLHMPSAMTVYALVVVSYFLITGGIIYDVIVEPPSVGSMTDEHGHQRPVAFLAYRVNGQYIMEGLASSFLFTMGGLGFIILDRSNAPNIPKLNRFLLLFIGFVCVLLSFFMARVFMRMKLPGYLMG
Chain of UniProt Q9NQG5 (Q9NQG5 whole entry): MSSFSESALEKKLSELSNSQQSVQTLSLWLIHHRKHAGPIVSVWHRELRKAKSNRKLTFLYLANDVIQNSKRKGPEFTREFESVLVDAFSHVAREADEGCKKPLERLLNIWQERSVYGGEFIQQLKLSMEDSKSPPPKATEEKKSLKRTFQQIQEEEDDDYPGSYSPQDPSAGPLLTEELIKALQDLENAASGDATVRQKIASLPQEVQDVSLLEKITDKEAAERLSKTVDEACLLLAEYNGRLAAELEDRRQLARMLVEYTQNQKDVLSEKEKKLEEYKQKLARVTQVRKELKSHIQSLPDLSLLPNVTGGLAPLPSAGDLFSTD
Chain of UniProt Q9UHI6 (Q9UHI6 whole entry, looked up): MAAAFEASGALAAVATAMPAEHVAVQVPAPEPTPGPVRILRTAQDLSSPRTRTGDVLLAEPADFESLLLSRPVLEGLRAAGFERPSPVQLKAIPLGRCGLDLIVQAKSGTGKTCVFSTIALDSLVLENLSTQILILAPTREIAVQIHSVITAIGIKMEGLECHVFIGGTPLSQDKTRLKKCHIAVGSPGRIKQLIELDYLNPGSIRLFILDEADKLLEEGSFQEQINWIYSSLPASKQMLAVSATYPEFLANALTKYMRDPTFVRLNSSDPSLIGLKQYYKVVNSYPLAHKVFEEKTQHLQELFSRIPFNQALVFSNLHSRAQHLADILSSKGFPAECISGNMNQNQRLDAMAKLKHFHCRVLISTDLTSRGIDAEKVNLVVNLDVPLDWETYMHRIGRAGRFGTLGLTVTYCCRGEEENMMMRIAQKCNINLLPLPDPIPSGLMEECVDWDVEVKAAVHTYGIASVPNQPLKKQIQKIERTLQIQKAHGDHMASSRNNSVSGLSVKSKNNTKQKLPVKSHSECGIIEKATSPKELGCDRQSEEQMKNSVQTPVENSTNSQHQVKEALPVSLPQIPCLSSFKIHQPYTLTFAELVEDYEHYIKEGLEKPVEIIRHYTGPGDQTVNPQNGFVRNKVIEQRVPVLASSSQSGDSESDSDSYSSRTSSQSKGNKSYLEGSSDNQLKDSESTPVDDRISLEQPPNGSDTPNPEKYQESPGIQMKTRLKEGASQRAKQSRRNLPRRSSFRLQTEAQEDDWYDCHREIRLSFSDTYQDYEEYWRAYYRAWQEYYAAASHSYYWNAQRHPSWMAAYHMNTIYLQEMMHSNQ
Chain of UniProt Q9UHR5 (Q9UHR5 whole entry, looked up): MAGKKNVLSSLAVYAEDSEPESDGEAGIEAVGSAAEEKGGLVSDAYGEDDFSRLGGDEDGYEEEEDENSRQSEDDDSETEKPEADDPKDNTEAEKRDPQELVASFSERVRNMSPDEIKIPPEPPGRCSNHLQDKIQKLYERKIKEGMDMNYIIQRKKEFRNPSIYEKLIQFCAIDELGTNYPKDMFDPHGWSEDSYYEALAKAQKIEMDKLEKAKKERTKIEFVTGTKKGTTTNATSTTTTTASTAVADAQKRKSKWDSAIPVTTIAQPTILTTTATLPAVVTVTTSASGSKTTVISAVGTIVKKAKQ
Chain of UniProt Q9BWU0 (Q9BWU0 whole entry, looked up): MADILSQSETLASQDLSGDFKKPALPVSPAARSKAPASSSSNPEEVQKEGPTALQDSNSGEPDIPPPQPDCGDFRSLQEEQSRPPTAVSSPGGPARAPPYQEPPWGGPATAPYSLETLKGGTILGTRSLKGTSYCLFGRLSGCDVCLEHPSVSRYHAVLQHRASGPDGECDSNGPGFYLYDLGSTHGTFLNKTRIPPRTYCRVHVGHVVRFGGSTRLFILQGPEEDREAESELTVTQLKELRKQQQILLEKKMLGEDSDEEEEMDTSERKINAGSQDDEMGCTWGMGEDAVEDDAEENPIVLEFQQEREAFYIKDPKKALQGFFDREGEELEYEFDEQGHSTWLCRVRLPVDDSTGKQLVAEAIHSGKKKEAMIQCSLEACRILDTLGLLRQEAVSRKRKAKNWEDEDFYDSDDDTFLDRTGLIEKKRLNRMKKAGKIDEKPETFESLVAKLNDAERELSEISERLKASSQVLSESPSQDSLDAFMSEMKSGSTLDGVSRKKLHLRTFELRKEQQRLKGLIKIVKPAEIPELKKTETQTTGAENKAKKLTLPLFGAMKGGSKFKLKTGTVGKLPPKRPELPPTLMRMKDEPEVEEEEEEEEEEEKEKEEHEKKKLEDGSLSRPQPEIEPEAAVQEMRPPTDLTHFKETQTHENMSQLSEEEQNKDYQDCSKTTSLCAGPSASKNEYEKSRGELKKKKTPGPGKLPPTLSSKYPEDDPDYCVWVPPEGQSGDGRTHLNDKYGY
Chain of UniProt Q9GZN1 (Q9GZN1 whole entry, looked up): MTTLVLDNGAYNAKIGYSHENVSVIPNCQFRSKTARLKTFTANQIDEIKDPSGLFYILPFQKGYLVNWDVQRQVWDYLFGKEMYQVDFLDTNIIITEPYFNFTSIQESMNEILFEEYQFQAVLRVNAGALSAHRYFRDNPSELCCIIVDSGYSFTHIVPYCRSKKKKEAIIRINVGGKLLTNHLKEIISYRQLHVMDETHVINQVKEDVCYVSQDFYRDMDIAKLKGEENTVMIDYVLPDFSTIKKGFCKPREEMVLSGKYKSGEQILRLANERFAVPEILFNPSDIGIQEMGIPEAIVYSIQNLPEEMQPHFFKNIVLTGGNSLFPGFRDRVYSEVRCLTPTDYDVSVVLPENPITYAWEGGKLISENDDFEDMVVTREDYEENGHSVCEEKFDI

Compound in the experiment: COC(=O)C#Cc1ccccc1 [methyl 3-phenylpropiolate]
Briefly: log2 ratio of iodoacetamide-alkyne labeling of the cysteine site, DMSO over compound (competition); higher = stronger covalent engagement of the cysteine by the compound, active = 1 or more. Particulars: 500 µM; treatment time 1 h; system: HEK293T cell lysate. In short, it runs like this: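 HEK293T lysate (2 mg/mL) was incubated with electrophile (500 µM) or vehicle for 1 h at ambient temperature and then with iodoacetamide alkyne for 1 h. Labelled proteins were clicked to sCIP-TMT reagents, pooled, digested, enriched on streptavidin and measured by Orbitrap Eclipse LC-MS/MS with FAIMS, with FragPipe quantification. The per-cysteine log2 competition ratio is mean control-channel reporter intensity over mean compound-channel reporter intensity. Across three replicates with duplicate channels, cysteines quantified in only one replicate were excluded.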
As to LARS C573 (UniProt Q9P2J5), the “log2 ratio of iodoacetamide-alkyne labeling” value (“log2 ratio” for short) is 0.342 (inactive). Under ACTR6 C339 (UniProt Q9GZN1) stands 0.248 (inactive); under MDN1 C271 (UniProt Q9NU22), 0.728 (inactive); under CHORDC1 C5 (UniProt Q9UHD1), -0.0481 (inactive). Under TLN1 C2243 (UniProt Q9Y490) stands 0.0807 (inactive); under CARS2 C526 (UniProt Q9HA77), 0.206 (inactive); under KIF3A C621 (UniProt Q9Y496), 0.962 (inactive). Under SLC4A1AP C730 (UniProt Q9BWU0) stands 1.48 (active); under SAP30BP C127 (UniProt Q9UHR5), 1.3 (active). DLGAP4 C736 (UniProt Q9Y2H0): the “log2 ratio” value was 0.69 (inactive).

As for REXO4 C382 (UniProt Q9GZR2), the “log2 ratio” value was 1.23 (active).

DDX20 C524 (UniProt Q9UHI6): the “log2 ratio” value was 0.6 (inactive).

On to LARS C554 (UniProt Q9P2J5), for which the “log2 ratio” value is 1.74 (active). The value for TPX2 C145 (UniProt Q9ULW0) was 0.384 (inactive). Under RPRD1B C234 (UniProt Q9NQG5) stands 0.513 (inactive); under MYO6 C1236 (UniProt Q9UM54), 0.0604 (inactive). Consider OSTC C14 (UniProt Q9NRP0), for which the “log2 ratio” value is 0.193 (inactive).

As to UniProt Q9BYG3_C237, the “log2 ratio” value was 0.515 (inactive).

Source of the values: the supplement of paper PMC11006884.
